{"source": "the antibiotic and cytotoxicity screens of Wong et al. (2023)", "note": "About 3,300 (8.5%) of roughly 39,000 compounds were called active. The sample holds actives, similar compounds and a random draw of the others, so the mix is not that of the screen."}
{"test_system": "HepG2", "assay": "cytotoxicity call (relative viability < 0.9)", "conditions": "10 µM"}
{"smiles": "C[C@H]1CN([C@@H](C)CO)C(=O)c2cc(NC(=O)Cc3ccccc3)ccc2O[C@@H]1CN(C)C(=O)Nc1ccc(C(F)(F)F)cc1", "cytotoxicity call": "inactive"}
{"smiles": "C[C@H]1CCCCO[C@@H](CN(C)Cc2ccc(C(F)(F)F)cc2)[C@@H](C)CN([C@@H](C)CO)C(=O)c2cc(NC(=O)C3CCCCC3)ccc2O1", "cytotoxicity call": "inactive"}
{"smiles": "COc1cccc(S(=O)(=O)Nc2ccc3c(c2)[C@H]2C[C@@H](CC(=O)NC4CCCCC4)O[C@@H](CO)[C@H]2O3)c1", "cytotoxicity call": "inactive"}
{"smiles": "Cc1ccc(S(=O)(=O)N(C)C[C@@H]2Oc3ncc(C#CCC(C)C)cc3C(=O)N([C@H](C)CO)C[C@H]2C)cc1", "cytotoxicity call": "inactive"}
{"smiles": "C[C@H]1CCCCO[C@H](CN(C)Cc2ccc3c(c2)OCO3)[C@@H](C)CN([C@@H](C)CO)C(=O)c2cc(NC(=O)Nc3ccc(C(F)(F)F)cc3)ccc2O1", "cytotoxicity call": "active"}
{"smiles": "C[C@@H]1CN([C@H](C)CO)C(=O)Cc2cc(NC(=O)Nc3ccc(F)cc3)ccc2O[C@@H]1CN(C)Cc1ccc(-c2ccccc2)cc1", "cytotoxicity call": "inactive"}
{"smiles": "COc1ccc(NC(=O)N(C)C[C@H]2Oc3ncc(C#CC(C)C)cc3C(=O)N([C@H](C)CO)C[C@H]2C)cc1", "cytotoxicity call": "inactive"}
{"smiles": "C[C@@H]1CCCCO[C@@H](CN(C)Cc2ccccc2)[C@@H](C)CN([C@H](C)CO)C(=O)c2cc(NC(=O)Nc3cccc4ccccc34)ccc2O1", "cytotoxicity call": "inactive"}
{"smiles": "CN(C)CCN(Cc1ccccc1)c1ccccn1.O=C(O)CC(O)(CC(=O)O)C(=O)O", "cytotoxicity call": "active"}
{"smiles": "O=C1NC(=O)[C@@]2(CC[C@H](C(=O)O)C2)N1", "cytotoxicity call": "inactive"}
{"smiles": "CC(C)(C)OC(=O)C[C@H]1CC=CC[C@H](CC(=O)NCCO)C(=O)N[C@H](Cc2ccccc2)COC1=O", "cytotoxicity call": "inactive"}
{"smiles": "C[C@H](CO)N1C[C@H](C)[C@H](CN(C)Cc2ccc(C(=O)Nc3ccccc3N)cc2)Oc2ccc(NS(=O)(=O)c3ccc(Cl)cc3)cc2C1=O", "cytotoxicity call": "inactive"}
{"smiles": "Cc1noc(C)c1S(=O)(=O)Nc1ccc2c(c1)CC(=O)N([C@@H](C)CO)C[C@@H](C)[C@@H](CN(C)Cc1ccc3c(c1)OCO3)O2", "cytotoxicity call": "inactive"}
{"smiles": "C[C@H]1CN([C@@H](C)CO)C(=O)c2cccc(NC(=O)NC3CCCCC3)c2O[C@H]1CN(C)Cc1ccc(C(=O)Nc2ccccc2N)cc1", "cytotoxicity call": "inactive"}
{"smiles": "Cc1noc(C)c1S(=O)(=O)Nc1ccc2c(c1)C(=O)N([C@H](C)CO)C[C@H](C)[C@@H](CN(C)CC1CCCCC1)OCCCC[C@H](C)O2", "cytotoxicity call": "inactive"}
{"smiles": "C[C@@H]1CN([C@H](C)CO)C(=O)c2cc(NC(=O)Nc3ccc(F)cc3)ccc2O[C@@H](C)CCCCO[C@H]1CN(C)S(=O)(=O)c1ccccc1", "cytotoxicity call": "inactive"}
{"smiles": "CC=C1C2C=C(C)CC1(N)c1ccc(=O)[nH]c1C2", "note": "(configuration not stated)", "cytotoxicity call": "inactive"}
{"smiles": "CN1C(=O)c2ccccc2C1=O", "cytotoxicity call": "inactive"}
{"smiles": "NC[C@H](c1ccco1)N1CCCCCC1", "cytotoxicity call": "inactive"}
{"smiles": "CC(C)NC(=O)N(C)C[C@@H]1OCCCC[C@@H](C)Oc2ccc(NC(=O)Nc3ccc(F)cc3)cc2C(=O)N([C@H](C)CO)C[C@H]1C", "cytotoxicity call": "inactive"}
{"smiles": "COc1ccc(NC(=O)Nc2ccc3c(c2)C(=O)N([C@H](C)CO)C[C@H](C)[C@@H](CN(C)Cc2ccc(Cl)c(Cl)c2)OCCCC[C@@H](C)O3)cc1", "cytotoxicity call": "inactive"}
{"smiles": "CCN(CC)CCCC(C)Nc1ccnc2cc(Cl)ccc12.O=P(O)(O)O.O=P(O)(O)O", "note": "(configuration not stated)", "cytotoxicity call": "active"}
{"smiles": "CC(C)NC(=O)N(C)C[C@H]1Oc2c(NS(=O)(=O)c3ccccc3)cccc2C(=O)N([C@H](C)CO)C[C@H]1C", "cytotoxicity call": "active"}
{"smiles": "CCC(C)C1OC2(C=CC1C)CC1CC(CC=C(C)C(OC3CC(OC)C(OC4CC(OC)C(O)C(C)O4)C(C)O3)C(C)C=CC=C3COC4C(OC)C(C)=CC(C(=O)O1)C34O)O2", "note": "(configuration not stated)", "cytotoxicity call": "active"}
{"smiles": "C[C@@H]1CN([C@@H](C)CO)C(=O)c2cc(NC(=O)Cc3ccccc3)ccc2O[C@@H](C)CCCCO[C@@H]1CN(C)Cc1ccccc1", "cytotoxicity call": "inactive"}
{"smiles": "C[C@H](CO)N1C[C@H](C)[C@H](CN(C)Cc2ccc3c(c2)OCO3)Oc2ccc(NC(=O)Nc3ccc(C(F)(F)F)cc3)cc2CC1=O", "cytotoxicity call": "active"}
{"smiles": "C[C@@H]1CCCCO[C@H](CN(C)Cc2ccc(C(F)(F)F)cc2)[C@@H](C)CN([C@@H](C)CO)C(=O)c2cc(NC(=O)Nc3ccccc3)ccc2O1", "cytotoxicity call": "active"}
